What all share (assay): NCI-60 one-dose screen, 48 h (100 = growth as untreated, 0 = no growth, -100 = all killed)
Common to all, as to settings: 10 µM unless noted

For experiment [1], the system named is NCI-H23 lung.
The subject of experiment [2] is NCI-H226 lung.
Experiment [3] deals with HOP-62 NSCLC.
The subject of experiment [4] is NCI-H460 lung.
Experiment [5] concerns HOP-92 NSCLC.
Experiment [6] concerns NCI-H522 lung.
For experiment [7], the system named is A549/ATCC NSCLC.
Experiment [8] relates to 786-0 renal.
Experiment [9] deals with COLO 205 colon.
Experiment [10] deals with DU-145 prostate.
For experiment [11], the system named is K-562 leukemia.
In experiment [12] the test system is MALME-3M melanoma.
Experiment [13] relates to MDA-MB-231 breast.
For experiment [14], the system named is RXF 393 renal.
In experiment [15] the test system is SF-268 CNS.
The subject of experiment [16] is SF-295 CNS.
The test system of experiment [17] is SF-539 CNS.
Experiment [18] relates to UACC-257 melanoma.
Experiment [19] concerns M14 melanoma.
The subject of experiment [20] is NCI-H322M lung.

This passage reports growth results from PubChem BioAssay (NCI).

This is part of a sample that, as a whole, favours compounds with a hit. Of some 83,000 tested, about 20% had one in any assay.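 For each line, cells grew in 96-well plates with the test compound present at a single concentration for 48 hours.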 Values without a mark were called inactive. Calls of active or inactive are those of the source. The calls were made as follows: active = growth percent below 10; inactive = the rest.

Consider `Nc1ccccc1NS(=O)(=O)c1ccc(Cl)cc1`, for which the growth was 94.5% in experiment [1]; 103% in experiment [2]; 106% in experiment [3]; 104% in experiment [4]; 78.8% in [5]; 85.2% in [6]. Also, the growth in [7] was 107%; in experiment [8] it was 98%; in [9], 104%; in experiment [10], 94.2%; in experiment [11], 95.9%; in experiment [12] it was 87.5%. In addition, the growth in experiment [13] was 98.2%; in experiment [14], 115%; in experiment [15], 93.5%; in [16], 101%; in experiment [17], 95.6%; in [18], 98.4%. The growth in [19] was 97.1%.

As to `C=C(C)[C@@H]1CC[C@]2(C(=O)OCCCC[P+](c3ccccc3)(c3ccccc3)c3ccccc3)CC[C@]3(C)[C@H](CC[C@@H]4[C@@]5(C)CC[C@H](OC(=O)C(Cl)Cl)C(C)(C)[C@@H]5CC[C@]43C)[C@@H]12`, the growth is -16.5% (active) in experiment [1]; 2.79% (active) in experiment [20]; -0.785% (active) in [3]; -41.1% (active) in experiment [4]; -67.4% (active) in experiment [5]; -38.3% (active) in experiment [6]. For the same compound, the growth in experiment [7] was 0.629% (active); in experiment [8], -77.9% (active); in experiment [9] it was -74.4% (active); in experiment [10] it was 14.4%; in [11], -35.9% (active); in experiment [12], -85.7% (active). For the same compound, the growth in experiment [13] was -49.8% (active); in [14], -80.8% (active); in experiment [15] it was -15.7% (active); in experiment [16], -76.9% (active); in experiment [17], -44.2% (active); in experiment [18] it was -61% (active). For the same compound, in [19], the growth was -56.1% (active).

Take `N#Cc1ccc(N2Cc3cc(Cl)ccc3OC3=C2C(=O)N(Cc2ccc(F)cc2)C3=O)cc1`: the growth was 3.56% (active) in experiment [1]; 96.3% in experiment [20]; 52% in experiment [3]; 23.6% in experiment [4]; -64.1% (active) in experiment [5]; -63.2% (active) in [6]. For the same compound, the growth in experiment [7] is 68.5%; in [8], -90.5% (active); in experiment [9], -73.5% (active); in experiment [10], -91.8% (active); in [11] it was -21.6% (active); in experiment [12], -72.3% (active). Moreover, the growth in experiment [13] is -0.424% (active); in experiment [14] it was -56.8% (active); in [15], -58.4% (active); in experiment [16], 66.6%; in [17], -65.7% (active); in [18], -64% (active). For the same compound, in experiment [19], the growth was -68.4% (active).

As to `O=C1Nc2ccccc2C12C=C(c1ccccc1)Nc1c2c(-c2ccccc2)nn1-c1ccccc1` (stereo unspecified), the growth was 84.1% in experiment [1]; 82.7% in [20]; 81.4% in experiment [3]; 36.5% in [4]; 66.4% in [5]; 69.4% in [6]. For the same compound, the growth is 44.8% in experiment [7]; 80.6% in experiment [8]; 80.8% in experiment [9]; 83.4% in experiment [10]; 37.5% in experiment [11]; 98.5% in [12]. For the same compound, the growth in experiment [13] was 85.6%; in [14] it was 5.5% (active); in experiment [15] it was 58.5%; in [16] it was 42.1%; in experiment [17], 86.4%; in experiment [18], 88.7%. Also, the growth in [19] was 58.2%.

On to `CCCCc1n(Cc2ccc3ccccc3c2)c2ccccc2[n+]1Cc1ccc2ccccc2c1`, for which the growth in experiment [1] is -83.9% (active); in experiment [20] it was -82.3% (active); in experiment [3], -76.8% (active); in experiment [4], -81.1% (active); in experiment [5], -70.7% (active); in experiment [6], -77.2% (active). The growth was -72.3% (active) in experiment [7]; -80.1% (active) in [8]; -66.9% (active) in experiment [9]; -93.1% (active) in [10]; -73.2% (active) in experiment [11]; -86.2% (active) in experiment [12]. For the same compound, the growth is -88.2% (active) in experiment [13]; -92.6% (active) in experiment [14]; -80.5% (active) in experiment [15]; -87.8% (active) in experiment [16]; -94.3% (active) in experiment [17]; -58.1% (active) in experiment [18]. Further, the growth in [19] is -81.4% (active).

In the case of `CCCCN(CCCC)CC(CN(CC)CC)OC(=O)Nc1ccccc1` (stereo unspecified), the growth in experiment [1] was 72.2%; in experiment [3], 75.4%; in experiment [4] it was 105%; in experiment [5], 75%; in experiment [6], 74.7%; in [7], 92.9%. Besides, the growth in experiment [8] was 83%; in experiment [9] it was 79.6%; in experiment [10] it was 99.9%; in [11] it was 76%; in [12], 90.3%; in [13], 69.7%. Further, the growth in experiment [14] was 95.1%; in [15], 94.9%; in experiment [16] it was 77.5%; in [17], 94.4%; in experiment [18], 111%; in experiment [19] it was 80.9%.

`Cc1nccc2c3ccc(OCc4cn(-c5ccccc5)nn4)cc3n(CCCc3ccccc3)c12`: the growth in [1] is 80.8%; in [20], 75.6%; in experiment [3], 78.2%; in [4], 59.2%; in experiment [5], 57.3%; in experiment [6], 57.5%. The growth in experiment [7] was 52.2%; in [8] it was 80%; in experiment [9], 50.7%; in [10], 88.6%; in [11], 36.5%; in experiment [12], 90.4%. For the same compound, the growth in [13] was 79.6%; in experiment [14] it was 69.7%; in experiment [15], 88.3%; in experiment [16] it was 74.8%; in experiment [17], 78.2%; in [18], 55.9%. The growth in experiment [19] is 83.3%.

Take `C=C(C)[C@@H]1CC[C@]2(C(=O)NCCCO)CC[C@]3(C)[C@H](CC[C@@H]4[C@@]5(C)CCCNC(C)(C)[C@@H]5CC[C@]43C)[C@@H]12`: the growth in experiment [1] is 77.3%; in experiment [20] it was 78.6%; in [3] it was 89.9%; in experiment [4] it was 68.9%; in experiment [5], 58.1%; in [6], 88%. For the same compound, the growth was 73.1% in experiment [7]; 85.6% in experiment [8]; -62.6% (active) in experiment [9]; 89.1% in experiment [10]; 3.26% (active) in experiment [11]; -74.4% (active) in experiment [12]. Besides, the growth in experiment [13] was 49%; in experiment [14], 58.2%; in [15] it was 77.9%; in experiment [16], 89.3%; in experiment [17], 70.4%; in [18], -44.2% (active). Further, in experiment [19], the growth was 33.7%.
